Each structure is given as a SMILES string. This is part of a sample that, as a whole, favours compounds with a hit. Of some 83,000 tested, about 20% had one in any assay.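 48-hour exposure, single concentration, 96-well plates; percent growth endpoint where 0 means no net growth. Active: below 10.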 A number with no mark means an inactive call. The source made the active and inactive calls.

The subject of the test is HCT-15 colon. Description: NCI-60 one-dose screen, 48 h (100 = growth as untreated, 0 = no growth, -100 = all killed). The following applies: 10 µM unless noted. The method, then: Growth inhibition of the HCT-15 human tumor cell line is measured as a screen for anti-cancer activity. Cells are grown in 96 well plates and exposed to the test compound for 48 hours. Compounds are tested at a single concentration, which is 10^-5 M for most compounds. The reported endpoint is percent growth (GI% or GIPRCNT), where numbers from 0 - 100% represent growth inhibition, and numbers from -100% - 0 represent cell death. For example, a value of 40 represents 60% growth inhibition. A value of 0 means no net growth occurred over the course of the experiment. A value of -40 indicates 40% of cells at the beginning of the experiment died by the end of the experiment. A value of -100 means all cells are dead at the end of the experiment.
NCI-60 Human Tumor Cell Lines Screen was performed using the standard one-dose NCI protocol, which is described in more detail at https://dtp.cancer.gov/discovery_development/nci-60/default.htm.
Compounds with GIPRCNT values below 10 were considered active. Activity score was based on GIPRCNT using the following formula: […]
Score is 0 for GIPRCNT values of 100 or above, 50 for GIPRCNT values of 0, and 100 for GIPRCNT values of -100.
With `NC(=S)N/N=C(\c1ccc(Cl)cc1)C1CC1`, the growth is 84.3%.

On to `O=C(Nc1ccc(Cl)cc1)Nc1ccc(Cl)c(Cl)c1`, for which the growth was 3.42% (active).

In the case of `O=C1C(=O)c2c(nc3ncccn23)-c2ccccc21`, the growth was -67.2% (active).

As for `COc1ccc(Cn2nc(-c3ccccc3)c3c2CCc2cnoc2-3)cc1`, the growth was 67.6%.

On to `Cc1ccc(C2C3CC4CCCCC4N3[C@@]3(C(=O)Nc4cc(Cl)ccc43)C2C(=O)c2nc3ccccc3[nH]2)cc1` (stereo not given in full), for which the growth is 21.5%.

Consider `CCCC/C(=N\N=C(N)N)c1ccc(F)cc1`, for which the growth is 23.4%.

Consider `CN1CCN(CC#CCNC(=O)[C@]23CCC(C)(C)C[C@H]2C2=CC[C@@H]4[C@@]5(C)Cc6c([nH]c7ccccc67)C(C)(C)[C@@H]5CC[C@@]4(C)[C@]2(C)CC3)CC1`, for which the growth was 39.2%.

Consider `O=C(Nc1ccc(F)cc1)c1c(NC(=O)C(F)(F)F)sc2c1CCCCC2`, for which the growth was 11.5%.

Take `COc1cc(C2CC(c3cccc(Nc4ccncc4)c3)=NN2c2cc(Cl)cc(Cl)c2)cc(OC)c1OC` (stereo not given): the growth was -40.4% (active).

As to `Fc1ccc(-n2cc(COc3ncnc4sc5c(c34)CCCC5)nn2)cc1Cl`, the growth was 100%.

As for `O=S(=O)(NCCCNc1nccc(-c2c(-c3cccc(O)c3)nc3occn23)n1)c1ccc(F)cc1`, the growth was 90.2%.

`CC(C)CN(C(=O)c1ccc(Cl)cc1)c1c(N)n(CC(C)C)c(=O)[nH]c1=O`: the growth was 111%.

For `COc1cc2nc(-c3ccc(-c4nn[nH]n4)cc3)[nH]c(=O)c2cc1OC`, the growth is 106%.

Turning to `COc1cc2oc(-c3cccc(C(=O)Nc4ccc(Cl)cc4)c3)cc(=O)c2c(OC)c1OC`, the growth was 17%.

As for `COC(=O)Nc1ccc(NC(=O)OC)cc1`, the growth is 108%.

On to `C=C(C)[C@@H]1CC[C@]2(C=O)CC[C@]3(C)[C@H](CC[C@@H]4[C@@]5(C)CCCNC(C)(C)[C@@H]5CC[C@]43C)[C@@H]12`, for which the growth is 34.3%.

In the case of `CCCCCCCCOc1ccc(/C=N/Nc2cc(C)nc3ccc(Cl)cc23)cc1`, the growth was -82.3% (active).

For the compound `Cc1ccc2[nH]c(=O)cc(-n3nncc3COc3ccc(C=O)cc3)c2c1`, the growth was 102%.

Regarding `c1cnc2nc3c(cc2c1)oc1ccccc13`, the growth is 101%.

Regarding `CCCCCCc1nc2nc(Cl)c(Cl)nc2[nH]1`, the growth is 57.2%.

`C#CCNC(=O)[C@H](Cc1ccccc1)NC(=O)[C@]12CC[C@@H](C(=C)C)[C@@H]1[C@H]1CC[C@@H]3[C@@]4(C)Cc5c([nH]c6ccccc56)C(C)(C)[C@@H]4CC[C@@]3(C)[C@]1(C)CC2`: the growth was 101%.

As for `Cc1cc(C)n(Nc2nc3ccccc3[nH]c2=O)c(=O)c1C#N`, the growth is 102%.

For the compound `CN(C)C(=O)c1cc2cnc(Nc3ccc(-c4csc5c(=O)cc(N6CCOCC6)oc45)cc3)nc2n1C1CCCC1`, the growth was -11.4% (active).

As for `CN(C)CCCn1c2c(c3ccc(-c4ccn[nH]4)cc3c1=O)C(=O)c1ccccc1-2`, the growth is 10.9%.

Consider `C=C(C)[C@@H]1CC[C@]2(C(=O)O)CC[C@]3(C)[C@H](CC[C@@H]4[C@@]5(C)C[C@@H](CC#Cc6ccc(Br)cc6)C(=O)C(C)(C)[C@@H]5CC[C@]43C)[C@@H]12`, for which the growth was 65.6%.

With `CCCCCCCCCCCC(=O)C(CCCCCCCCCC)C(=O)Nc1ccccc1` (stereo not given), the growth is 115%.

Take `Cc1nc2sc(C(=O)Nc3cccc(Br)c3)c(N)c2cc1C(=O)c1ccc(C(F)(F)F)cc1`: the growth is 88.1%.

For the compound `Clc1ccc(C2CC(c3cccc(Nc4ccncc4)c3)=NN2c2ccc(Cl)cc2)cc1` (stereo not given), the growth is -71.6% (active).

With `CC(c1ccccc1)n1ccnc1CO` (stereo not given), the growth was 107%.

Regarding `O=C(Nc1ccc2ncnc(Nc3ccc(Oc4cccc(F)c4)c(Cl)c3)c2c1)c1ccc(CNCCO)cc1`, the growth was 22.8%.

With `COc1ccc2nc(N=Nc3c(O)ccc4ccccc34)sc2c1`, the growth was 31.4%.

As for `Cc1ccc(Nc2cc(=S)nc(N)[nH]2)cc1C`, the growth is 104%.

For the compound `O=C(NNc1nc(Cl)nc(N2CCN(C(c3ccccc3)c3ccccc3)CC2)n1)c1ccccc1`, the growth is -60.1% (active).

As to `C=C1C(=O)O[C@H]2[C@H]1CC/C(CNC(=O)/C=C/c1ccccc1F)=C\CC[C@@]1(C)O[C@@H]21`, the growth was -63.4% (active).

For `Fc1ccc2nc3c(cc2c1)CSc1nnc(-c2ccc[nH]c2=S)n1N3`, the growth was 104%.

Take `CCN(CC)CCCC(C)Nc1c2c(nc3ccc(OC)cc13)CCCC2` (stereo not given): the growth is 100%.

Take `O=S(=O)(NCCNc1nccc(-c2c(-c3cccc(F)c3)nc3occn23)n1)c1cccc2ccccc12`: the growth was 41.5%.

For `CC(C)(C#N)N1CCN(c2ccccc2Cl)CC1`, the growth was 103%.

As to `COc1cc(/C=C/C(=O)c2ccc(Nc3ncnc4ccccc34)cc2)cc(OC)c1`, the growth was 45.7%.

On to `COc1cc2nc(-c3ccc(C(F)(F)F)cc3)cc(OCCN3CCC(O)CC3)c2cc1OC`, for which the growth is 53.8%.
